PubChem BioAssay AID1159580 (chemical genetic matrix, 2015)
“And” between values parts separate entries of the source, which are not always exact repeats. Equal entries are not always repeated. In all, about 5,500 compounds went through this assay and about 2,000 (36%) were called active. About 18% were inconclusive and are not listed. Rule as the data show it: active = normalized growth mostly below about 0.91 (no sharp cut-off); inconclusive = no clear call, values can overlap the other calls; inactive = mostly above about 0.92. Some of the results follow.

Assay: chemical genetic growth profiling, strain panel (AID 1159580);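 also: tested at 20 µM; growth read once vehicle control cultures reached saturation at 30 °C; 1 = growth at the plate median or of vehicle wells; lower values mean less growth of the strain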
Conditions: S. cerevisiae deletion strains, growth OD

Measured: normalized growth

C[C@@H]1O[C@@H](OC[C@H]2OC(Oc3c(-c4ccc(OCCO)c(OCCO)c4)oc4cc(OCCO)cc(O)c4c3=O)[C@H](O)[C@@H](O)[C@@H]2O)[C@H](O)[C@H](O)[C@H]1O (stereo not given in full)
inactive: locus YAL013W, strain DEP1, hits give low values 0.994 | locus YAL021C, strain ccr4, hits give low values 0.972 | locus YAL026C, strain drs2, hits give low values 0.973 | locus YAL030W, strain snc1, hits give low values 0.946 | locus YBL061C, strain skt5, hits give low values 0.974 | locus YBR009C, strain hhf1, hits give low values 0.981 | locus YBR021W, strain FUR4, hits give low values 1.02 | locus YBR023C, strain chs3, hits give low values 0.956 | locus YBR171W, strain sec66, hits give low values 0.945 | locus YBR229C, strain ROT2, hits give low values 0.961 | locus YBR231C, strain swc5, hits give low values 0.962 | locus YBR279W, strain paf1, hits give low values 0.967 | locus YCL011C, strain gbp2, hits give low values 0.952 | locus YCL016C, strain dcc1, hits give low values 0.984 | locus YCL029C, strain bik1, hits give low values 1.01 | locus YCL061C, strain MRC1, hits give low values 0.973 | locus YCL069W, strain vba3, hits give low values 0.966 | locus YCR088W, strain abp1, hits give low values 0.969 | locus YDL005C, strain med2, hits give low values 0.963 | locus YDL035C, strain GPR1, hits give low values 0.945 | locus YDL040C, strain nat1, hits give low values 0.972 | locus YDL074C, strain BRE1, hits give low values 1.01 | locus YDL101C, strain DUN1, hits give low values 0.979 | locus YDL185W, strain tfp1, hits give low values 0.973 | locus YDL192W, strain arf1, hits give low values 0.992 | locus YDR001C, strain nth1, hits give low values 0.943 | locus YDR069C, strain doa4, hits give low values 0.931 | locus YDR101C, strain arx1, hits give low values 1.04 | locus YDR137W, strain rgp1, hits give low values 0.938 | locus YDR159W, strain sac3, hits give low values 0.94 | locus YDR162C, strain NBP2, hits give low values 0.985 | locus YDR195W, strain ref2 0.892 | locus YDR297W, strain sur2, hits give low values 0.974 | locus YDR318W, strain mcm21, hits give low values 0.963 | locus YDR334W, strain swr1, hits give low values 0.916 | locus YDR335W, strain msn5, hits give low values 0.958 | locus YDR388W, hits give low values 0.994 | locus YDR392W, strain spt3, hits give low values 1.02 | locus YDR502C, strain sam2, hits give low values 0.995 | locus YEL003W, strain gim4, hits give low values 0.968 | locus YEL037C, strain rad23, hits give low values 0.955 | locus YEL061C, strain CIN8 (second series), hits give low values 0.947 | locus YEL061C, strain CIN8, hits give low values 0.997 | locus YER015W, strain faa2, hits give low values 0.984 | locus YER016W, strain bim1, hits give low values 0.96 | locus YER110C, hits give low values 0.978 | locus YER111C, strain swi4, hits give low values 0.963 | locus YER155C, strain BEM2 (second series), hits give low values 0.974 | locus YER155C, strain BEM2, hits give low values 1 | locus YER167W, strain BCK2, hits give low values 1.01 | locus YFR010W, strain ubp6, hits give low values 0.946 | locus YGL078C, strain dbp3, hits give low values 0.996 | locus YGL086W, strain mad1, hits give low values 1.03 | locus YGL167C, strain pmr1, hits give low values 0.933 | locus YGL173C, strain kem1, hits give low values 0.993 | locus YGL227W, strain vid30, hits give low values 0.938 | locus YGL240W, strain doc1, hits give low values 0.958 | locus YGL248W, strain PDE1, hits give low values 0.965 | locus YGL253W, strain hxk2, hits give low values 0.965 | locus YGR078C, strain PAC10, hits give low values 0.984 | locus YGR135W, strain pre9, hits give low values 0.97 | locus YGR252W, strain gcn5, hits give low values 0.947 | locus YHR013C, strain ard1, hits give low values 0.973 | locus YHR027C, strain rpn1, hits give low values 0.958 | locus YHR030C, strain SLT2, hits give low values 1 and 0.999 | locus YHR079C, strain IRE1 (second series), hits give low values 1 | locus YHR079C, strain IRE1, hits give low values 1.02 | locus YHR094C, strain hxt1, hits give low values 0.969 | locus YHR129C, strain ARP1, hits give low values 0.99 | locus YHR142W, strain chs7, hits give low values 0.958 | locus YHR200W, strain rpn10, hits give low values 0.983 | locus YIL066C, strain RNR3, hits give low values 0.972 | locus YIL073C, strain SPO22, hits give low values 0.969 | locus YIL125W, strain kgd1, hits give low values 0.991 | locus YIR030C, strain dcg1, hits give low values 0.993 | locus YJL092W, strain hpr5, hits give low values 0.967 | locus YJL095W, strain BCK1 (second series), hits give low values 0.967 | locus YJL095W, strain BCK1, hits give low values 0.972 and 1.01 | locus YJL115W, strain asf1, hits give low values 0.948 | locus YJL129C, strain trk1, hits give low values 0.954 | locus YJL134W, strain LCB3, hits give low values 0.99 | locus YJL154C, strain vps35, hits give low values 0.958 | locus YJL164C, strain tpk1, hits give low values 0.995 | locus YJL166W, strain qcr8, hits give low values 0.971 | locus YJL168C, strain set2, hits give low values 0.993 | locus YJL187C, strain SWE1 (second series), hits give low values 0.983 | locus YJR043C, strain POL32, hits give low values 0.972 | locus YJR066W, strain TOR1, hits give low values 0.941 | locus YJR075W, strain HOC1, hits give low values 0.983 | locus YKL009W, strain mrt4, hits give low values 0.978 | locus YKL068W, hits give low values 0.973 | locus YKL085W, strain MDH1 (second series), hits give low values 0.981 | locus YKL085W, strain MDH1, hits give low values 0.981 | locus YKL160W, strain elf1, hits give low values 0.986 | locus YKL190W, strain CNB1, hits give low values 0.992 | locus YKR001C, strain vps1, hits give low values 0.994 | locus YKR026C, strain gcn3, hits give low values 0.946 | locus YKR091W, strain srl3, hits give low values 0.974 | locus YLL001W, strain dnm1, hits give low values 0.963 | locus YLL026W, hits give low values 0.947 | locus YLL041C, strain sdh2, hits give low values 0.959 | locus YLR027C, strain aat2, hits give low values 0.964 | locus YLR039C, strain RIC1, hits give low values 1.07 | locus YLR058C, strain SHM2, hits give low values 0.978 | locus YLR102C, strain apc9, hits give low values 0.986 | locus YLR113W, strain HOG1, hits give low values 1.01 | locus YLR221C, strain rsa3, hits give low values 0.986 | locus YLR258W, strain gsy2, hits give low values 0.971 | locus YLR262C, strain YPT6 (second series), hits give low values 0.961 | locus YLR262C, strain YPT6, hits give low values 1.08 | locus YLR268W, strain sec22, hits give low values 1.03 | locus YLR320W, strain mms22, hits give low values 1.01 | locus YLR330W, strain CHS5, hits give low values 1 | locus YLR342W, strain FKS1 (second series), hits give low values 0.985 | locus YLR342W, strain FKS1, hits give low values 0.974 | locus YLR357W, strain rsc2, hits give low values 0.947 | locus YLR370C, strain arc18, hits give low values 0.954 | locus YLR371W, strain rom2, hits give low values 0.963 | locus YLR384C, strain iki3, hits give low values 0.962 | locus YLR418C, strain cdc73, hits give low values 0.959 | locus YML016C, strain PPZ1, hits give low values 0.996 | locus YML032C, strain rad52, hits give low values 0.952 | locus YML120C, strain ndi1, hits give low values 0.963 | locus YML124C, strain tub3, hits give low values 1.01 | locus YMR058W, strain fet3, hits give low values 0.959 | locus YMR078C, strain ctf18, hits give low values 0.988 | locus YMR125W, strain sto1, hits give low values 0.948 | locus YMR129W, hits give low values 0.972 | locus YMR205C, strain PFK2, hits give low values 0.977 | locus YMR223W, strain ubp8, hits give low values 0.985 | locus YMR231W, strain pep5, hits give low values 0.971 | locus YMR307W, strain GAS1, hits give low values 1.01 | locus YNL067W, strain RPL9B, hits give low values 0.978 | locus YNL071W, strain lat1, hits give low values 0.971 | locus YNL128W, strain TEP1, hits give low values 0.998 | locus YNL183C, strain NPR1, hits give low values 0.936 | locus YNL209W, strain ssb2, hits give low values 0.958 | locus YNL233W, strain BNI4, hits give low values 0.993 | locus YNL248C, strain rpa49, hits give low values 0.973 | locus YNL250W, strain rad50, hits give low values 0.984 | locus YNL271C, strain bni1, hits give low values 0.993 | locus YNL298W, strain CLA4, hits give low values 0.973 | locus YNL307C, strain MCK1, hits give low values 0.988 | locus YNL322C, strain KRE1 (second series), hits give low values 0.949 | locus YNR049C, strain mso1, hits give low values 0.965 | locus YNR052C, strain pop2, hits give low values 0.99 | locus YOL012C, strain htz1 1.9 | locus YOL147C, strain pex11, hits give low values 0.991 | locus YOR001W, strain rrp6, hits give low values 0.962 | locus YOR061W, strain CKA2, hits give low values 0.954 | locus YOR069W, strain VPS5, hits give low values 0.994 | locus YOR070C, strain gyp1, hits give low values 0.977 | locus YOR080W, strain dia2, hits give low values 0.943 | locus YOR083W, strain WHI5, hits give low values 0.987 | locus YOR106W, strain vam3, hits give low values 0.943 | locus YOR136W, strain idh2, hits give low values 0.984 | locus YOR144C, strain elg1, hits give low values 0.986 | locus YOR184W, strain ser1, hits give low values 0.987 | locus YOR231W, strain MKK1, hits give low values 1.03 | locus YOR265W, strain rbl2, hits give low values 0.963 | locus YOR270C, strain vph1, hits give low values 0.94 | locus YOR290C, strain snf2, hits give low values 0.972 | locus YOR316C, strain cot1, hits give low values 0.982 | locus YPL051W, strain arl3, hits give low values 0.956 | locus YPL055C, strain LGE1, hits give low values 0.994 | locus YPL078C, strain atp4, hits give low values 0.952 | locus YPL106C, strain sse1, hits give low values 0.925 | locus YPL240C, strain hsp82, hits give low values 0.972 | locus YPL241C, strain CIN2, hits give low values 1 | locus YPL256C, strain CLN2, hits give low values 1.01 | locus YPR119W, strain clb2, hits give low values 0.996 | locus YPR141C, strain kar3, hits give low values 0.974 | locus YPR163C, strain tif3, hits give low values 0.993 | locus YPR167C, strain met16, hits give low values 0.99 | strain wtn01, hits give low values 1.02
